These results are taken from PubChem BioAssay AID1851 (National Center for Advancing Translational Sciences (NCATS), 2009).

Structures are written as SMILES. In all, about 16,000 compounds went through this assay and about 5,800 (36%) were called active. Inconclusive results (about 23%) are left out. Some of the results follow. A number with no mark means an inactive call. The call rests on the fitted dose curve; in most records, active means well fitted curve in the direction sought with a large enough effect; inconclusive means small, poorly fitted or top-dose-only effect, or effect the other way; inactive means no such curve, though single readings can be large or run the other way. Numbered stars: 1 amine (or outer) side, 2 acyl side, 3 side chain; on linkers, the order of the positions; unused ones are H or OH. Bridge positions count the residues as written; N and C are the ends. Square brackets hold non-standard residues; d marks the D form. Peptide text beside a SMILES is read from it. I, II: the chains in the order shown. Actinocin(9to1) = Cc1c2oc3c(C)ccc(C(=O)[*:1])c3nc-2c(C(=O)[*:2])c(N)c1=O; aThr = C[C@H](O)[C@H](N)C(=O)O; NMeV = CN[C@H](C(=O)O)C(C)C; Sar = CNCC(=O)O
On the % scale 0 is the no-effect control and ±100 the full control effect.

The target in the experiment is Cytochrome P450 2C19 (Homo sapiens) (UniProt P33261). The experiment in a line: Cytochrome panel assay with activity outcomes. Particulars: recombinant CYP, pro-luciferin dealkylation, luminescence, p450-cyp2c19; series mostly up to 57.1 µM; activity, negative = inhibition: at the top concentration.
Cytochrome P450 2C19 (Homo sapiens), sequence (P33261 whole entry, looked up): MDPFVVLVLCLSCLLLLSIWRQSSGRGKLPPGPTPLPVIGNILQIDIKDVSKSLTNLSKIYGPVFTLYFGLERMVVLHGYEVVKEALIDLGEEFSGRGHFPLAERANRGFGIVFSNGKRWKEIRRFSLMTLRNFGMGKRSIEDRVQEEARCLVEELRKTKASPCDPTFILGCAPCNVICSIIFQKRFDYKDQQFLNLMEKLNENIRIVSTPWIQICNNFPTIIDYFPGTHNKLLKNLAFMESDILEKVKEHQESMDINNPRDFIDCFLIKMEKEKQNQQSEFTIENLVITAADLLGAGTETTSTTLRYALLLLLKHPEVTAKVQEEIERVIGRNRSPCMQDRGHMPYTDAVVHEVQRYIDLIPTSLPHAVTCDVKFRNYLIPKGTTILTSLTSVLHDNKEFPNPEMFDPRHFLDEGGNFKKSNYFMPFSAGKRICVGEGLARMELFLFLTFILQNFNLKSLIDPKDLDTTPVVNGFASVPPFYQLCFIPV
For the molecule `COC(Cn1c(C)c(C(C)=O)c(C(C)=O)c1C)OC`, the “activity, negative = inhibition” value is 2.91%.
The term AC50 denotes the midpoint of the concentration-response curve, whichever way the signal moves. Turning to `CCNc1ncc2nc(-c3ccc(Cl)cc3)c(=O)n(C3CC3)c2n1`, the “activity, negative = inhibition” value was -23.3%.
Still for that read-out and setting: for `Cc1noc(C)c1C(=O)N1CCC2(CCN(Cc3cc(C(F)(F)F)cc(C(F)(F)F)c3)CC2)CC1` the value was -3.13%.
The same measure, in the same setting: the result for `Cc1cc(NC(=O)C2=C(O)c3ccccc3S(=O)(=O)N2C)no1` reads -6.42% [at 25.6 µM].
For the molecule `COc1cnc(SCc2ccc(Cl)cc2)nc1Cl`, the AC50 was 1.58 µM (active).
In the case of `CCOC(=O)C1=C(C)N=C2SC(C(=O)OC)=CC(=O)N2C1c1ccc(F)cc1` (stereo unspecified), the AC50 was 1.26 µM (active).
As to `Cc1nc2cnc(N3CCN(C)CC3)nc2n(Cc2cccs2)c1=O`, the “activity, negative = inhibition” value is -6.25%.
In the case of `COc1cc2c(C(=O)NCc3ccc(C)o3)cn(CC(C)C)c(=O)c2cc1OC`, the AC50 is 35.5 µM (active).
As for `COc1cccc(Cn2c(=O)c(-c3cccs3)nc3cnc(OCc4ccccc4)nc32)c1`, the “activity, negative = inhibition” value was -11.8%.
On to `COc1ccc(CC(=O)Nc2cccc(/C(C)=N/NC(=O)c3cccc([N+](=O)[O-])c3)c2)cc1`, for which the AC50 is 14.1 µM (active).
As to `O=C(CCS(=O)(=O)c1cccs1)N1CCN(c2ccc(F)cc2)CC1`, the AC50 was 0.891 µM (active).
Take `FC(F)(F)c1ccc(N2CCN(c3cc(-c4ccccc4)nc4ncnn34)CC2)nc1`: the concentration at half-maximal activity (AC50) was 3.55 µM (active).
In the case of `CCOC(=O)C[n+]1c(C)sc2ccc(OC)cc21`, the concentration at half-maximal activity (AC50) is 5.01 µM (active).
Same read-out and setting: for `O=C1CN=C(Nc2ccccc2)N1Cc1cccs1` the value was 14.1 µM (active); for `COc1ccc(Oc2ncc3nc(CCc4ccccc4)c(=O)n(C4CC4)c3n2)cc1`, 1.58 µM (active).
On to `O=C(CSCc1ccccc1)Nc1cccc(C(=O)Nc2ccccc2C(=O)O)c1`, for which the AC50 is 11.2 µM (active).
Regarding `CCOC(=O)c1cnc(N(C)C)nc1SC(=N)N`, the activity, negative = inhibition was 7.18% [at 11.4 µM].
On to `CCNC(=S)N1CC(C)OC(C)C1` (stereo unspecified), for which the “activity, negative = inhibition” value was 13.7%.
With `Cc1cccc(C)c1NC(=O)CS(=O)CC(=O)NCCCc1ccccc1` (stereo unspecified), the “activity, negative = inhibition” value is -22.3%.
Take `C[C@@H]1CCC[C@H](C)N1NC(=O)c1ccc(Cl)c(S(N)(=O)=O)c1`: the “activity, negative = inhibition” value is 5.63% [at 25.6 µM].
Turning to `Cc1c(C(=O)O)oc2ccc(S(=O)(=O)NCc3ccc4c(c3)OCO4)cc12`, the “activity, negative = inhibition” value is -49.5%.
Turning to `COc1cc(=O)n2c(n1)SCCC2`, the “activity, negative = inhibition” value was -7.61%.
On the same count and under the same terms, for `COCC(=O)N1CCC[C@@]2(CCN(Cc3nccs3)C2)C1` the value was -3.18%.
On to `Cc1cccc[n+]1CC(=O)Nc1ccc([N+](=O)[O-])cc1Cl`, for which the concentration at half-maximal activity (AC50) was 3.16 µM (active).
Consider `Cc1ccc(-n2nnnc2Sc2nc([N+](=O)[O-])nn2C)cc1C`, for which the AC50 is 3.98 µM (active).
For the molecule `CC(C)NC(=O)/C(=N\O)c1ccccc1`, the “activity, negative = inhibition” value is 5.05%.
Regarding `Cc1ccccc1NC1=C(C(=O)c2ccccc2)N(C)S(=O)(=O)c2ccccc21`, the AC50 was 8.91 µM (active).
In the case of `O=[N+]([O-])c1ccc2c(c1)S(=O)c1ccccc1-2` (stereo unspecified), the “activity, negative = inhibition” value was 14.6% [at 11.4 µM].
Same read-out and setting: the result for `CC1=CC2=NC(=O)CC(C)(C(=O)N(CC(=O)NC(C)(C)C)Cc3cccs3)N2C=C1` (stereo unspecified) reads -5.57%.
For `Cn1c(=O)c(-c2ccc(F)c(F)c2)nc2cncnc21`, the “activity, negative = inhibition” value was -43.5%.
For `Clc1ccccc1-c1nccc(NCCN2CCOCC2)n1`, the AC50 is 5.01 µM (active).
`CCOC(=O)c1sc(=S)n(-c2cccc(C(F)(F)F)c2)c1SC`: the concentration at half-maximal activity (AC50) is 1.26 µM (active).
In the case of `COc1cccc(-c2cncnc2NCc2cccs2)c1`, the AC50 was 0.631 µM (active).
In the case of `COCCN1C(=O)C(=O)/C(=C(/O)c2cccc(OC)c2)C1c1ccc(C)o1` (stereo unspecified), the “activity, negative = inhibition” value was -7.14%.
Take `Cc1c2oc3c(C)ccc(C(=O)N[C@@H]4C(=O)N[C@@H](C(C)C)C(=O)N5CCC[C@@H]5C(=O)N(C)CC(=O)N(C)[C@@H](C(C)C)C(=O)O[C@H]4C)c3nc-2c(C(=O)N[C@@H]2C(=O)N[C@@H](C(C)C)C(=O)N3CCC[C@@H]3C(=O)N(C)CC(=O)N(C)[C@@H](C(C)C)C(=O)O[C@H]2C)c(N)c1=O` (I: [aThr]V[dP][Sar][NMeV] / II: [aThr]V[dP][Sar][NMeV]; ester I:1-I:C, II:1-II:C; linker I:N-II:N via Actinocin(9to1)): the “activity, negative = inhibition” value is -4.79%.
As for `Cn1cccc1C(=O)N1CCC2(CCCN(c3cccc(-c4ccccc4)c3)C2)CC1`, the AC50 was 10 µM (active).
In the case of `COc1cccc(Nc2ncc3ncc(=O)n(CCC#N)c3n2)c1`, the “activity, negative = inhibition” value is -23.9%.
For the molecule `Cc1cc(C(=O)N[C@H](c2ccccc2)[C@@]2(C)C[C@@H]2[C@@H](C)C(=O)Nc2ccc3ccccc3c2)n(C)n1`, the concentration at half-maximal activity (AC50) was 15.8 µM (active).
Consider `N#Cc1ccccc1Sc1ccccc1N`, for which the AC50 was 2.82 µM (active).
As to `COc1ccc(-c2nnc(-c3cccnc3)o2)cc1`, the AC50 was 17.8 µM (active).
For the molecule `N#C/C(=C/c1ccc(N2CCCC2)c([N+](=O)[O-])c1)c1nc2ccccc2[nH]1`, the AC50 is 1.26 µM (active).
As for `COCCn1c(=O)cnc2cnc(Nc3ccccc3)nc21`, the “activity, negative = inhibition” value is -14.5%.
As for `Cc1ccc2c(c1)C(=O)[C@@]1(O)CCN(c3ccccc3)C1=N2`, the AC50 is 7.94 µM (active).
On to `COc1ccc(/C=N/NC(=O)c2ccn[nH]2)cc1COc1ccc(Cl)cc1`, for which the half-maximal activity concentration (AC50) is 2 µM (active).
In the case of `CCOc1ccc(-c2cc(CCCC(=O)NCCc3ccc(OC)c(OC)c3OC)no2)cc1`, the AC50 was 1.58 µM (active).
On to `CCOC(=O)c1c(C(C)(C)C)oc2ccc(O)cc12`, for which the AC50 is 3.98 µM (active).
For `CC1=C[N+](=O)c2ccccc2[N+]1=O`, the activity, negative = inhibition is 5.82% [at 11.4 µM].
For `O=c1cc(CSc2nnc(-c3cccnc3)n2-c2ccccc2F)nc2sccn12`, the “activity, negative = inhibition” value was 11.8%.
As to `Clc1ccc(COc2ccccn2)cc1Cl`, the AC50 is 2.24 µM (active).
In the case of `COC(=O)[C@@]1(Cc2ccccc2)[C@H]2c3cc(C(=O)N4CCCC4)n(Cc4ccccn4)c3C[C@H]2CN1C(=O)c1ccccc1`, the half-maximal activity concentration (AC50) was 10 µM (active).
`COc1ccc(-c2noc(N(C)CC(=O)Nc3cccc(C(F)(F)F)c3)n2)cc1`: the AC50 is 4.47 µM (active).
In the case of `COc1ccc(-n2nnnc2-c2cn(C)nc2C(F)(F)F)cc1`, the AC50 was 2.24 µM (active).
For `CCOc1ccc(NC(=O)CCNS(=O)(=O)c2ccc3c(c2)c(=O)n(C)c(=O)n3C)cc1`, the “activity, negative = inhibition” value was -24.2%.
For `CCCN(CCC)C[C@@H]1CCCCN1CCNC(=O)N1c2ccccc2C(=O)Nc2cccnc21`, the AC50 is 7.94 µM (active).
Still for that read-out and setting: the result for `Cc1ccc(/C=C2\SC(=S)N(CCCC(=O)Nc3ccccn3)C2=O)cc1` reads 10 µM (active).
Take `CC(=O)OC[C@@H]1O[C@@H](O/N=C2/C[C@@H](O)[C@@H](O)[C@@H]3[C@H]4C(=O)N(c5ccc(F)cc5F)C(=O)[C@@H]4CC[C@H]23)[C@H](OC(C)=O)[C@H](OC(C)=O)[C@@H]1OC(C)=O`: the activity, negative = inhibition is -9.07% [at 11.4 µM].
For the molecule `CC(C)n1cc(/C=C2/SC(=O)N(CC(=O)Nc3ccc4c(c3)OCO4)C2=O)c2ccccc21`, the AC50 was 5.01 µM (active).
Take `CSc1nc(NC2CCCC2)c([N+](=O)[O-])c(NC2CCCC2)n1`: the AC50 is 5.01 µM (active).
Turning to `C=CCOc1cccc(/C=N/NC(=O)C(=O)NCc2ccco2)c1`, the “activity, negative = inhibition” value was 18.1%.
Same read-out and setting: for `OC[C@@H]1O[C@@H](n2cnc3c(N[C@H]4CCC[C@@H]4O)ncnc32)[C@H](O)[C@H]1O` the value was -26.2%.
With `COc1ccccc1C(c1nnnn1C(C)(C)C)N1CCN(Cc2ccncc2)CC1` (stereo unspecified), the AC50 was 2.24 µM (active).
